SMILES strings stand for the structures. Unmarked numbers belong to inactive results. Results filed as inconclusive are left out. Calls of active or inactive are those of the source. Unless noted, the call rests on the fitted dose curve; in most records, active means well fitted curve in the direction sought with a large enough effect in the repeat runs; inconclusive means weak or mixed curves; inactive means no such curve, though single readings can be large; an effect the other way counts as inactive or inconclusive.

A short description of assay [1]: qHTS assay to identify small molecule antagonists of the sonic hedgehog signaling (Shh) pathway (AID 1259369; calls by dose curve; further: nearly all actives have a fitted effect of over 45% in size; further: potency means the concentration at half of the fitted maximal effect). Summed up: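 NIH/3T3-derived Gli1-Luc reporter cells plated 4 h, dosed with compound, then stimulated with conditioned medium for 24 h at 37 C. Firefly luciferase luminescence read after 30 min with detection reagent at room temperature.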
For orientation: Quantitative high-throughput screening tests each substance at several concentrations.

In assay [2] the target is Estrogen receptor beta (Homo sapiens) (UniProt Q92731). Briefly: qHTS assay to identify small molecule agonists of the estrogen receptor beta (ER-beta) signaling pathway (AID 1259377; active means well fitted activation curve with a large enough effect in the signal ratio in the repeat runs, not every such curve was filed as active; the % refers to the signal ratio). Summed up:
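Read-out: beta-lactamase FRET fluorescence. Cell line: ER-beta-UAS-bla HEK293T in 2% charcoal-stripped FBS. Exposure: 16 hr at 37C. Substrate step: 2 h at room temperature.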

Assay [3] shares this target. Briefly: qHTS assay to identify small molecule antagonists of the estrogen receptor beta (ER-beta) signaling pathway (AID 1259378; active means well fitted inhibition curve with a large enough effect in the signal ratio in the repeat runs, not every such curve was filed as active; the % refers to the signal ratio). In short, it runs like this: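 ER-beta-UAS-bla HEK293T cells in 2% charcoal-stripped FBS medium treated with compound plus 1nM final 17-beta-estradiol for 16 hr at 37C. Beta-lactamase reporter read by FRET substrate fluorescence after 2 hours at room temperature.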

A short description of assay [4]: qHTS assay to identify small molecule agonists of the androgen receptor (AR) signaling pathway in the presence of an antagonist - cell viability counter screen (AID 1259379).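 Further: MDA-kb2 human breast cancer cells carrying an MMTV luciferase reporter; series mostly up to about 92 µM; nearly all actives have a fitted effect of over 25% in size.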 In short, it runs like this: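 MDA-kb2 cells (MMTV-luciferase, AR/GR), 3,000/well, 5 h attachment, then 3.0 µM nilutamide (final) and compounds at 15 concentrations. Viability by CellTiter-Fluor fluorescence after 16 h at 37 °C, 0% CO2, in the reporter wells.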

Assay [5] can be described thus: qHTS assay to identify small molecule agonists of the estrogen receptor beta (ER-beta) signaling pathway - cell viability counter screen (AID 1259380). Further: nearly all actives have a fitted effect of over 30% in size. Summed up:
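ER-beta-UAS-bla HEK293T cells in medium with 2% charcoal-stripped FBS, pre-incubated 6 hr, then treated 16 hr at 37C. Cytotoxicity read in the same wells by CellTiter-Glo luminescence after 30 min at room temperature.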

Assay [6] can be described thus: qHTS assay to identify small molecule antagonists of the estrogen receptor beta (ER-beta) signaling pathway - cell viability counter screen (AID 1259382). Further: series mostly up to about 92 µM; nearly all actives have a fitted effect of over 55% in size. In short, it runs like this: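 ER-beta-UAS-bla HEK293T cells in 2% charcoal-stripped FBS medium, treated with compound plus 1 nM 17-beta-estradiol for 16 h at 37C. Viability read by CellTiter-Glo luminescence after 30 min at room temperature in the same wells.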

Assay [7] has as its target Progesterone receptor (Homo sapiens) (UniProt P06401). Briefly: qHTS assay to identify small molecule antagonists of the progesterone receptor (PR) signaling pathway (AID 1346795; active means well fitted inhibition curve with a large enough effect in the signal ratio in the repeat runs, not every such curve was filed as active; the % refers to the signal ratio). Summed up: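 In HEK293T cells bearing the PR-UAS-bla reporter, compound effects on promegestone-driven (1 nM) beta-lactamase expression are assessed after 16 hr using a fluorescent FRET substrate incubated 2 hr at room temperature.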

Assay [8] in a line: qHTS assay to identify small molecule antagonists of the progesterone receptor (PR) signaling pathway - cell viability counter screen (AID 1346798). Further: series mostly up to about 92 µM; nearly all actives have a fitted effect of over 50% in size. Summed up:
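Following a 4 hr attachment, PR-UAS-bla HEK293T cells in charcoal-stripped FBS medium were exposed to compounds with R5020 for 16 hr; CellTiter-Glo was added and luminescence read after 30 min at room temperature.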

Assay [9] is described as follows: qHTS assay to identify small molecule agonists of the progesterone receptor (PR) signaling pathway - cell viability counter screen (AID 1346799; calls by dose curve; further: nearly all actives have a fitted effect of over 45% in size). Summed up:
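Here, 3,000 PR-UAS-bla HEK293T cells per well were treated with compounds for 16 hr after a 6 hr preincubation at 37C and 5% CO2; cell viability is the CellTiter-Glo luminescence signal.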

The nature of assay [10]: qHTS assay to identify small molecule antagonists of the TGF-beta/Smad signaling pathway - cell viability counter screen (AID 1346824). Further: nearly all actives have a fitted effect of over 50% in size. In short, it runs like this:
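SBE-bla HEK 293T cells, incubated overnight, then compound plus 0.25 ng/mL TGF-beta1 (stock added) for 5 hr at 37 C. Viability was read in the same wells by CellTiter-Glo luminescence after 30 min at room temperature.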

The nature of assay [11]: qHTS assay to identify small molecule agonists of the TGF-beta/Smad signaling pathway - cell viability counter screen (AID 1346829). Further: top concentration of the series differs between compounds; nearly all actives have a fitted effect of over 45% in size. Summed up:
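Luminescence from CellTiter-Glo, read after a 30 min room-temperature incubation, gives cell viability of SBE-bla HEK 293T cells treated 5 hr with compounds at 37 C.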

The nature of assay [12]: qHTS assay to identify small molecule agonists of the TGF-beta/Smad signaling pathway (AID 1346859; active means well fitted activation curve with a large enough effect in the signal ratio in the repeat runs, not every such curve was filed as active; the % refers to the signal ratio; further: series mostly up to about 77 µM). In short, it runs like this:
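Each well held 4,000 SBE-bla HEK 293T cells incubated overnight before compound addition; 5 hr later the cleavable FRET substrate went on for 2 hr at room temperature, and fluorescence was read at two emissions.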

For assay [13], the target named is Thyrotropin-releasing hormone receptor (Homo sapiens) (UniProt P34981). Briefly: qHTS assay to identify small molecule antagonists of the thyrotropin-releasing hormone receptor (TRHR) signaling pathway (AID 1346877; active means well fitted inhibition curve with a large enough effect in the repeat runs, not every such curve was filed as active; further: series mostly up to about 51 µM). Summed up: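 TRHR-expressing HEK293 cells loaded with calcium dye for 2 h at 37 C; compounds pre-incubated 5 min at room temperature before TRH challenge at 1 nM final. Intracellular calcium fluorescence read kinetically for 3 min; 15 concentrations in triplicate.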
Thyrotropin-releasing hormone receptor (Homo sapiens), sequence (P34981 whole entry, looked up): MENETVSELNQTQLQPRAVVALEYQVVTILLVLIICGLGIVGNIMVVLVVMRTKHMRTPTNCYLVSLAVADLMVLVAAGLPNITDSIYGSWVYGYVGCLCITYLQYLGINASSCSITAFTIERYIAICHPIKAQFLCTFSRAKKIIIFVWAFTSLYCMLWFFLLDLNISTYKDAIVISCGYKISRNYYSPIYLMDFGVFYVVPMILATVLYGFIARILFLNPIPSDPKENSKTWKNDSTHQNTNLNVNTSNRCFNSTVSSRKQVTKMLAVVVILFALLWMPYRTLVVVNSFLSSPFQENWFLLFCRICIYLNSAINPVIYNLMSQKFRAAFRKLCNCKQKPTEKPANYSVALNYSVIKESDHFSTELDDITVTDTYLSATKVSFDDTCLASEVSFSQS

For assay [14] the target is unchanged. Briefly: qHTS assay to identify small molecule agonists of the thyrotropin-releasing hormone receptor (TRHR) signaling pathway (AID 1346891; calls by dose curve; further: series mostly up to about 58 µM). In short, it runs like this: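 Screening of agonists relied on calcium signalling in HEK293 cells expressing human TRHR: dye loading 2 h at 37 °C preceded compound addition and a 3-min fluorescence time course.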
A short description of assay [15]: qHTS assay to identify small molecule agonists of the estrogen receptor alpha (ER-alpha) signaling pathway in the presence of an antagonist - cell viability counter screen (AID 1259386).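 Further: series mostly up to about 92 µM; cells exposed to compounds for 22 h at 37 °C before the viability read; nearly all actives have a fitted effect of over 30% in size.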 In short, it runs like this: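 Cell viability in VM7Luc4E2 cells (endogenous full-length ER-alpha) measured by CellTiter-Fluor fluorescence in the same wells as the luciferase screen. Cells pre-cultured 5 days in charcoal-stripped serum, then treated 22 h with compounds at 15 concentrations plus 10.0nM ICI-182,780.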

Assay [16] has as its target Progesterone receptor (Homo sapiens) (UniProt P06401). Briefly: qHTS assay to identify small molecule agonists of the progesterone receptor (PR) signaling pathway (AID 1346784; calls by dose curve; further: nearly all actives have a fitted effect of over 30% in size). Summed up: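 Compounds were tested for PR agonism in HEK 293T cells bearing a beta-lactamase gene under UAS control. Treatment lasted 16 hr at 37C; signal came from fluorescence of a FRET substrate.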

For assay [17], the target named is Androgen receptor (Homo sapiens) (UniProt P10275). Briefly: qHTS assay to identify small molecule agonists of the androgen receptor (AR) signaling pathway in the presence of an antagonist (AID 1259381; calls by dose curve; further: nearly all actives have a fitted effect of over 15% in size). Summed up: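 MDA-kb2 cells carrying MMTV-luciferase (AR/GR responsive), 3,000 cells/well, co-treated with 3.0 uM nilutamide final. Compounds at 15 concentrations, 16 hr at 37C without CO2. Luciferase luminescence read after 30 min with ONE-Glo.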
Androgen receptor (Homo sapiens), sequence (P10275 whole entry, looked up): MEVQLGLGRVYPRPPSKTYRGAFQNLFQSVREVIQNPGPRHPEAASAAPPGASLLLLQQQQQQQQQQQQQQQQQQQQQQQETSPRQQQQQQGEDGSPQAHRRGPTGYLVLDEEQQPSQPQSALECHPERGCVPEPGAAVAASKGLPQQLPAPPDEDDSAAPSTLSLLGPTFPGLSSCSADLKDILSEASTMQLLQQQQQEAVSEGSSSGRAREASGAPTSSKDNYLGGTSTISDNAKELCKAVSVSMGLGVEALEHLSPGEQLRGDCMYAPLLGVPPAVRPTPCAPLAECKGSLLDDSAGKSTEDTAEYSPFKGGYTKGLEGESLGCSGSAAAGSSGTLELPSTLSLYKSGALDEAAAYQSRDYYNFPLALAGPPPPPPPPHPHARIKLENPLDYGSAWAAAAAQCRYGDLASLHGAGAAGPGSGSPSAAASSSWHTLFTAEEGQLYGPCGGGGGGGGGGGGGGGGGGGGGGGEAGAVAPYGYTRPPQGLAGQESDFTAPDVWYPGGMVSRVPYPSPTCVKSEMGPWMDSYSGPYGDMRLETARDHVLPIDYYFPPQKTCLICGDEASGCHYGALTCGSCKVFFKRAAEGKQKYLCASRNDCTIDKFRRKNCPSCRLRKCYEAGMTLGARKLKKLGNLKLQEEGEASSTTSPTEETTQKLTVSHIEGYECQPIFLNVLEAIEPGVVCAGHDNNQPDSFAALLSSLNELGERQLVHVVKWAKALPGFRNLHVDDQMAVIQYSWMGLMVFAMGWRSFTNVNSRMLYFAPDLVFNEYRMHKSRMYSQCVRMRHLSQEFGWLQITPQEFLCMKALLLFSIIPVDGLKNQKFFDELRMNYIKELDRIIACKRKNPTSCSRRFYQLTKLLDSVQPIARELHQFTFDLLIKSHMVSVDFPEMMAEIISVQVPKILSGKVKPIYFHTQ

Assay [18] concerns the target Estrogen receptor (Homo sapiens) (UniProt P03372). Briefly: qHTS assay to identify small molecule agonists of the estrogen receptor alpha (ER-alpha) signaling pathway in the presence of an antagonist (AID 1259383; calls by dose curve; further: top concentration of the series differs between compounds; nearly all actives have a fitted effect of over 15% in size). Summed up: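 VM7Luc4E2 cells express endogenous full-length ER-alpha with an ERE-luciferase reporter and were hormone-deprived for 5 days. Compounds at 15 concentrations were added with 10.0nM ICI-182,780 for 22hr at 37C. Luminescence was read with ONE-Glo.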

Assay [19] is described as follows: qHTS assay to identify small molecule agonists or antagonists of the thyroid stimulating hormone receptor (TSHR) signaling pathway - wild type cell line counter screen (AID 1259384; calls by dose curve). Summed up:
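Wild-type Hek293 cells, 800/well, 18 h at 37C, then compound with Ro20-1724 for 30 min RT. cAMP by HTRF (cAMP-d2/anti-cAMP cryptate), 1 h RT, fluorescence read. 15 concentrations, triplicates.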

Assay [20] concerns the target Thyrotropin receptor (Homo sapiens) (UniProt P16473). Briefly: qHTS assay to identify small molecule antagonists of the thyroid stimulating hormone receptor (TSHR) signaling pathway (AID 1259385; calls by dose curve; further: nearly all actives have a fitted effect of over 20% in size). In short, it runs like this:
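TSHR-HEK293 cells (800/well) plated 18 h, then compounds with Ro20-1724 and TSH at 1.5 ng/mL final, 30 min at room temperature. cAMP quantified by HTRF (cAMP-d2/anti-cAMP-cryptate, 1 h); 15 concentrations in triplicate.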
On the % scale 0 is the no-effect control and ±100 the full control effect.

Estrogen receptor beta (Homo sapiens), sequence (Q92731 whole entry, looked up): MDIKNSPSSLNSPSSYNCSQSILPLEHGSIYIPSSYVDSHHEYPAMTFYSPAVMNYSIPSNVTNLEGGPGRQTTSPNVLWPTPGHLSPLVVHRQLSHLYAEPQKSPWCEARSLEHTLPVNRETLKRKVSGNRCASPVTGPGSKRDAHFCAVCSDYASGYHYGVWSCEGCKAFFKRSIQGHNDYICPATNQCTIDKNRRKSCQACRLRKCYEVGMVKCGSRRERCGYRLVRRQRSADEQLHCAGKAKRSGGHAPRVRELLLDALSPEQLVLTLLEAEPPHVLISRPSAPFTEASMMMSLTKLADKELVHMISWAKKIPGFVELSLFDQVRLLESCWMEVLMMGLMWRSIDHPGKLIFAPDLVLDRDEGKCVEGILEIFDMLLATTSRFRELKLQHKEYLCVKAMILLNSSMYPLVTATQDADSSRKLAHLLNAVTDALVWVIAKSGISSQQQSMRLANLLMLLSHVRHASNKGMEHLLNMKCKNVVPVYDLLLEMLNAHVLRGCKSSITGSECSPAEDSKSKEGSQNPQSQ
Progesterone receptor (Homo sapiens), sequence (P06401 whole entry, looked up): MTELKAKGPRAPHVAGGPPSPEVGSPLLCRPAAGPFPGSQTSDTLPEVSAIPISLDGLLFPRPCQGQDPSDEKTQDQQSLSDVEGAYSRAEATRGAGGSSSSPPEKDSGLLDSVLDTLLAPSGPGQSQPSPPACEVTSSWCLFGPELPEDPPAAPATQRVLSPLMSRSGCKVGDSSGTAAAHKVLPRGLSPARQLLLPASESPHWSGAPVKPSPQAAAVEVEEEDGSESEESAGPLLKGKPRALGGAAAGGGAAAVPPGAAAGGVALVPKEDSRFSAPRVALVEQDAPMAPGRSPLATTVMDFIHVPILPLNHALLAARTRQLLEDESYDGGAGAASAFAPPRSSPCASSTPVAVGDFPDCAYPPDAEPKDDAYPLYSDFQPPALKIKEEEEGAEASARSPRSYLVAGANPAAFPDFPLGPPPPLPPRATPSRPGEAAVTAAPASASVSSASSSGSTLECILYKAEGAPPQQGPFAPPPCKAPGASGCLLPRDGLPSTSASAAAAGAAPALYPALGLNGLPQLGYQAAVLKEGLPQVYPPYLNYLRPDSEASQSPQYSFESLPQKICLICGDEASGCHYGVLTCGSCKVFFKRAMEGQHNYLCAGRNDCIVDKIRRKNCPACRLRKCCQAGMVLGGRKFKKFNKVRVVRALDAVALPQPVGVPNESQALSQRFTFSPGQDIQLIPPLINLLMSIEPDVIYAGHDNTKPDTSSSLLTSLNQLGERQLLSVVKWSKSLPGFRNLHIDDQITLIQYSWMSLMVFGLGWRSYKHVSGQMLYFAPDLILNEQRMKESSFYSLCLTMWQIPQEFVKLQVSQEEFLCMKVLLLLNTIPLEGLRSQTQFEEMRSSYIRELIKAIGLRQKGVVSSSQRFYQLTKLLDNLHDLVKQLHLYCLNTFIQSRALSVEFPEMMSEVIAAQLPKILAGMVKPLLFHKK
Thyrotropin receptor (Homo sapiens), sequence (P16473 whole entry, looked up): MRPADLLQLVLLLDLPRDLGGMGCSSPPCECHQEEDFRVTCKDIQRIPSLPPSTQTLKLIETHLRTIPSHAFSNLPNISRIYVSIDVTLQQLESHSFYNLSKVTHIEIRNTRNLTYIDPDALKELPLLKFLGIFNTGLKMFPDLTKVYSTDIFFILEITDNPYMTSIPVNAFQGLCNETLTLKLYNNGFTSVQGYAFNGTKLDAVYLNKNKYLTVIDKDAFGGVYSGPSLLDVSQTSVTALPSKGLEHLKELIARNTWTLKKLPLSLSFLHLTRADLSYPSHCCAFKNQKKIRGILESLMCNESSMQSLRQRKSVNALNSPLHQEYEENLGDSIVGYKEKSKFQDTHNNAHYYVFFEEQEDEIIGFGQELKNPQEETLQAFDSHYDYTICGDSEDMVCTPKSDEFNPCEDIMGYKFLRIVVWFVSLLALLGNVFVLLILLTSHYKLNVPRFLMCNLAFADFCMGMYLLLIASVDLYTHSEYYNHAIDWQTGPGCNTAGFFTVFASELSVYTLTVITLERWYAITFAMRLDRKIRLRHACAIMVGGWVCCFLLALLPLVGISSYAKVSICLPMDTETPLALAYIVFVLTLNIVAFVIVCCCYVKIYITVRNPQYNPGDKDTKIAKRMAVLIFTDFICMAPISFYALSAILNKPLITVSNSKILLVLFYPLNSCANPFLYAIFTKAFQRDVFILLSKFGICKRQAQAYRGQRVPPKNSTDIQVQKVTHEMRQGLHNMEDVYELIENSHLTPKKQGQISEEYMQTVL
Estrogen receptor (Homo sapiens), sequence (P03372 whole entry, looked up): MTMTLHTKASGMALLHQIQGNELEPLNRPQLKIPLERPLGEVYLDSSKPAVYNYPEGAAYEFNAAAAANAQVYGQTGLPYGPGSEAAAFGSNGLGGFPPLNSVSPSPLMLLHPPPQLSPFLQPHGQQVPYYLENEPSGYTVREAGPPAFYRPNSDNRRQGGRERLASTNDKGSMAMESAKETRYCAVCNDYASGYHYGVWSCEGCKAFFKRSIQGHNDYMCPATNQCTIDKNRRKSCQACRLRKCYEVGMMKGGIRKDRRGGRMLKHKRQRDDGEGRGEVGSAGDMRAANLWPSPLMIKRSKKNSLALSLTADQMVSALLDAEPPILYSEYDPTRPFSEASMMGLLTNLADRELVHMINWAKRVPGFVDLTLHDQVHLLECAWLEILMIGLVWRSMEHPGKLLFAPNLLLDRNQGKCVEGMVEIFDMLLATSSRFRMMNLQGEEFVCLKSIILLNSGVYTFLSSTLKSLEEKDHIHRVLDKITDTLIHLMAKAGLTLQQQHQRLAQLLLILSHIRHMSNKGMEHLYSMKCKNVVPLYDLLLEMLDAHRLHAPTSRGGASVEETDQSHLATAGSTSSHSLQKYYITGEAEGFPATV

As to `CCn1cc(C(=O)O)c(=O)c2cnc(N3CCNCC3)nc21`, the Potency entry in assay [1], in assay [2], in [3], in assay [4], in assay [5] and in assay [6] was “inactive” throughout. For the same molecule, the Potency entry in assay [7], in [8], in assay [9], in assay [10], in assay [12] and in assay [14] was “inactive” in each case. In addition, the result in [11] and in [13] was inactive.
On to `CC(C)(CO)[N+](=O)[O-]`, for which the Potency entry in [1], in [2], in assay [3], in [4], in assay [5] and in assay [15] was “inactive” throughout. The Potency result in assay [16], in [8], in assay [9], in assay [12] and in assay [14] was “inactive” each time. The molecule was called inactive in assay [11] and in assay [13].
For `O=C(O)CNCC(=O)O`, the activity change, negative = inhibition in [1] is 8.21% [at 8.39 µM]; in assay [20], -1.17% [at 8.39 µM]; in assay [7] it was 1.55% [at 8.39 µM]. Besides, the activation in assay [2] is 0.711% [at 8.39 µM]; in [17] it was 3.52% [at 8.39 µM]; in assay [18], -1.55% [at 8.39 µM]; in assay [16], 1.22% [at 8.39 µM]; in assay [12], 6.59% [at 6.97 µM]; in assay [14], 0.139% [at 5.23 µM]. The activity, negative = inhibition is 5.13% [at 8.39 µM] in assay [3] and -17.8% [at 4.65 µM] in [13]. Moreover, the activity change, negative = cytotoxicity in [4] was -0.627% [at 8.39 µM]; in assay [5], 12.4% [at 8.39 µM]; in assay [6] it was -2.7% [at 8.39 µM]; in assay [15], -4.75% [at 8.39 µM]; in assay [8] it was -2.59% [at 8.39 µM]; in assay [9], 20.3% [at 8.39 µM]. Also, the activity change, negative = cytotoxicity in assay [11] is -7.04% [at 6.97 µM]. Moreover, the cAMP activity change in assay [19] was 0.505% [at 8.39 µM, hits give high values].
For `C#CCN(C)CCCOc1ccc(Cl)cc1Cl`, the Potency entry in assay [1], in assay [2], in assay [3], in assay [4], in [6] and in assay [18] was “inactive” in each case. In addition, the Potency result in assay [15], in [8], in assay [9] and in assay [10] was “inactive” in each case. Moreover, in [13], the outcome was inactive.
With `S=C([S-])NCCNC(=S)[S-].[Mn+2]`, the Potency entry in assay [1], in assay [2], in [3], in assay [4], in [6] and in assay [20] was “inactive” throughout. Further, the Potency result in [15], in assay [16], in assay [10] and in assay [12] was “inactive” throughout. Also, the outcome in assay [11] was inactive.
Take `CCOc1ccc(O)cc1`: the Potency in [1] is 15.4 µM (active). Further, the Potency entry in [2], in assay [3], in [4], in assay [5], in assay [18] and in assay [19] was “inactive” in each case. The Potency entry in assay [20], in [16], in [7], in assay [8], in assay [9] and in [12] was “inactive” in each case. Also, the Potency entry in [14] is “inactive”. Besides, the result in assay [11] and in [13] was inactive.
Regarding `NCCCN1CCOCC1`, the Potency result in assay [1], in [2], in assay [3], in assay [4], in assay [5] and in [17] was “inactive” each time. Moreover, the Potency entry in assay [6], in assay [18], in [19], in [20], in assay [15] and in assay [16] was “inactive” in each case. Further, the Potency result in [8], in assay [9], in assay [10] and in assay [12] was “inactive” each time. In addition, the molecule was classed as inactive in assay [11] and in assay [13].
On to `COc1ccnc(CS(=O)c2nc3ccc(OC(F)F)cc3[nH]2)c1OC` (configuration not stated), for which the Potency entry in assay [1], in assay [2], in assay [3], in assay [4], in [5] and in [6] was “inactive” each time. Besides, the Potency result in assay [18], in assay [19], in assay [20], in assay [15], in assay [16] and in assay [8] was “inactive” in each case. The Potency result in assay [10] and in [12] was “inactive” throughout. Moreover, the call in assay [11] was inactive.

The values are drawn from PubChem BioAssay (Tox21).
